# D1 agonist: Allosteric Agonists of the Human D1 Dopamine Receptor: qHTS; activation, % at 2 µM; 360,000 compounds, 1% hits; D(1A) dopamine receptor (Homo sapiens), P21728; HEK293 T-REx D1 cells, calcium flux, agonist mode; in the data active = activation above about 30%
#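 Tetracycline-induced HEK293 TREx D1 cells, force-coupled to calcium signalling, were dye-loaded with a no-wash calcium kit. Compound was pin-added after a 10 s baseline. Fluorescence was read kinetically at 1 cycle/s for 180 s, with calcium rises flagged as agonism.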
# D3 antag: qHTS of D3 Dopamine Receptor Antagonist: qHTS; D(3) dopamine receptor (Homo sapiens), P35462; D3R cells, DiscoveRx beta-arrestin luminescence, antagonist mode; stronger effect = lower value; max response, negative = inhibition, %; 360,000 compounds, 2.5% hits; AID 652054, 2013; in the data active = max response below about -50%
# Target sequence (P35462 whole entry, looked up): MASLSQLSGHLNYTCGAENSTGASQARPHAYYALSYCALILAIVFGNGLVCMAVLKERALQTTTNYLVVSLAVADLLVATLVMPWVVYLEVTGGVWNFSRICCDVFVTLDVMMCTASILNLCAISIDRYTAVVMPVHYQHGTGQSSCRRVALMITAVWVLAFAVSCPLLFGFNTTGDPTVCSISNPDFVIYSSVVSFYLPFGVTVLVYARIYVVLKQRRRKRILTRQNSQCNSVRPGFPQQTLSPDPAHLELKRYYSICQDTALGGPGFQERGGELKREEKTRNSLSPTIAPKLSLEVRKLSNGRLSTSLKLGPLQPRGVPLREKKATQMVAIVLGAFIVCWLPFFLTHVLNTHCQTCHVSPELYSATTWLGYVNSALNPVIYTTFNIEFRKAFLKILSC
#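 Cells plated overnight at 1500 cells/well, then exposed to library compounds with dopamine controls for 90 minutes at 37 degrees C. DiscoveRx reagent added for 30–60 minutes at room temperature; luminescence read, quantitative HTS format.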
# ERG Ets-DNA blk: qHTS for Small Molecule Inhibitors of the ERG Ets/DNA interaction | Transcriptional regulator ERG (Homo sapiens), P11308 | fluorescence polarization, His-ERG Ets domain / labelled DNA | Potency, µM (doses to about 76.9 µM), hits mostly inhibitors | 370,000 compounds, 0.028% hits; active = well fitted inhibition curve with a large enough effect in the polarisation, with a control signal flat; the % refers to the polarisation;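 also: polarization taken with two DNA probes labelled with fluorescein and Texas red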
#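 His-tagged ERG Ets domain (1 uM in the protein solution; 300mM KCl, 50mM Tris-HCl, 1mM EDTA, 1mM DTT, pH 7.5) received compound, then a probe mix of 5 nM fluorescein-DNA and 100nM Texas-615-DNA. Fluorescence polarization was read for both dyes.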
# D1 potentiator: Potentiators of Human D1 Dopamine Receptor: qHTS; 360,000 compounds, 0.036% hits; AID 504651, 2011; potentiation, % at 10 µM; HEK293 TREx D1 cells, calcium flux, dopamine EC20 potentiation; in the data active = potentiation above about 30%
# D1 antag: Antagonist of Human D 1 Dopamine Receptor: qHTS; D(1A) dopamine receptor (Homo sapiens), P21728; HEK293 TREx D1 cells, calcium flux, dopamine EC80; stronger effect = lower value; activity change, negative = inhibition, % at 10 µM; 360,000 compounds, 3.2% hits; in the data active = activity change below about -30%
#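 Kinetic fluorescence of a calcium dye serves as the read-out. D1-expressing Hek293 Trex cells, induced overnight at 30 C, are exposed to compound for 180 s before an EC80 dopamine addition, then read 180 s further.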
# DRD3 agonist: qHTS of D3 Dopamine Receptor Agonist: qHTS | D(3) dopamine receptor (Homo sapiens), P35462 | D3R DiscoveRx beta-arrestin cells, luminescence, 90 min | max activation, % | 410,000 compounds, 0.58% hits | AID 652048, 2013; in the data active = max activation above about 30%
#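 Agonist mode: compounds and dopamine controls were applied to plated cells for 90 min at 37 degrees C after an overnight attachment at 1500 cells/well. Luminescent read-out followed 30 - 60 minutes at room temperature with DiscoveRx detection reagent.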
# Numbers stand for hits; n = inactive; u = inconclusive; x = no result shown; ! = not active in a repeat. The list is not random: actives were taken first. Their share in the collection is about 6.1%.
SMILES,D1 agonist,D3 antag,ERG Ets-DNA blk,D1 potentiator,D1 antag,DRD3 agonist
CN(c1ccc(OCC(=O)OCC(=O)Nc2ccc(Br)cc2)cc1)S(=O)(=O)c1cccs1,n,n,n,n,n,n
CCOC(=O)c1c(-c2ccc(C)o2)csc1NC(=O)CN1CCN(CC)CC1,n,-106,x,n,n,n
C=C(C)C1CC=C(CN2CCC(O)CC2)CC1 (stereo unspecified),n,u,x,n,n,n
Cc1cc(SCC(=O)Nc2ccc(O)cc2)n2nc(C)c(-c3ccccc3)c2n1,n,n,n,n,-50,n
Cc1ccccc1S(=O)(=O)N1CCN(S(=O)(=O)c2ccc3c(c2)OCCO3)CC1,n,x,x,n,n,x
CC1CC(C)CN(C(=S)NC2CCCCC2)C1 (stereo unspecified),n,n,n,n,n,n
O=C(Nc1cc(Cl)ccn1)C1CCN(S(=O)(=O)c2cccs2)CC1,n,n,n,n,-31,n
CC(C)CN1CCC(CN2CCNC(=O)C2=O)CC1,x,n,n,x,x,n
NC(=O)c1cc2cc(Cl)ccc2oc1=O,n,u,n,n,n,n
CCOC(=O)c1cnc2ccc(Cl)cc2c1Nc1ccc(S(=O)(=O)Nc2ncccn2)cc1,n,n,n,n,n,n
Cc1ccsc1C(=O)NNC(=O)CCN1CCN(c2ccccc2)CC1,n,u,n,n,n,n
Cc1[nH]c2ccccc2c1C(=O)C(=O)N1CCN(C)CC1,n,n,n,n,n,n
COc1ccc(NC(=O)NCCCN2CCC(Cc3ccccc3)CC2)cc1,n,u,n,n,n,n
CC(=O)Nc1cccc(OCc2ccc(S(=O)(=O)Cc3ccccc3)cc2)c1,n,n,n,n,n,n
O=C(NCc1ccccc1C(F)(F)F)c1cccc2c1C(=O)c1ccc(N3CCOCC3)cc1S2(=O)=O,x,n,n,x,x,38
CC(C)(C)c1ccc2oc(=O)cc(-c3cccc(-c4ccc(C(F)(F)F)cc4)c3)c2c1,x,n,n,x,x,n
COc1ccc(CN(C)CC(=O)Nc2sc3c(c2C#N)CCC3)cc1OC,n,n,n,n,n,37.1
Cn1c(-c2ccc(F)cc2)cnc1NCc1ccc(F)cc1F,n,n,n,n,n,n
CN(C)C/C=C(/c1ccc(Br)cc1)c1cccnc1,x,-104.8,n,x,x,n
CCCCCCCCC[n+]1cccc2c3ccccc3ccc21,n,n,n,n,n,n
CC(C)C[C@@H](CN1CCCC1CN1C(=S)NC[C@@H]1Cc1ccccc1)N1C[C@H](Cc2ccccc2)N(CC2CCCCCC2)C1=S (stereo partly specified),x,n,x,x,x,n
CCCN1CCCc2ccccc21,n,n,n,n,-31.2,n
CCOCc1cc(CN2CCC(CCC(=O)NC3CC3)CC2)ccc1OC,n,n,n,n,n,n
O=C(N/N=C/c1ccccn1)c1[nH]c2ccc([N+](=O)[O-])cc2c1-c1ccccc1,n,-60,n,n,n,n
O=C(O)c1cc([N+](=O)[O-])c(Sc2nc3ccccc3[nH]2)c([N+](=O)[O-])c1,n,n,n,n,n,n
SMILES,D1 agonist,D3 antag,ERG Ets-DNA blk,D1 potentiator,D1 antag,DRD3 agonist
CN(C(=O)COC(=O)COc1ccc2c(c1)CCC2)c1c(N)n(Cc2ccccc2)c(=O)[nH]c1=O,n,n,n,n,-30.7,n
COC(=O)c1ccc2nc(-c3ccc(F)cc3)c(Cc3cccc(Cl)c3)n2c1,x,n,x,x,x,n
CCCCC1CC(/C(C)=N/NC(N)=O)OC1=O (stereo unspecified),n,n,n,n,n,n
CCC(=O)Oc1ccc2ccccc2c1CNC(=O)c1ccccc1,n,n,x,n,-40,n
Nc1cc(C(=O)O)c(N)c2c1C(=O)c1ccccc1C2=O,n,-55,n,n,n,n
COc1cccc(C(=O)NCC2(c3ccccc3)CCCC2)c1,n,n,n,n,n,n
